The results in this text go back to PubChem BioAssay (NCI).

A short description of assay [1]: NCI Yeast Anticancer Drug Screen. Data for the rad50 strain (AID 155).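 Further: 0% = growth of vehicle-only cultures of the same strain.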 To be noted: S. cerevisiae rad50 strain growth inhibition; at 50.0 µM; hits give high values. The procedure, abridged: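 A DNA repair-deficient yeast mutant serves as the test organism; compound-induced growth inhibition is calculated against vehicle-treated cells.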
A short description of assay [2]: NCI Yeast Anticancer Drug Screen. Data for the mec2-1 strain (AID 157). The conditions noted are these: S. cerevisiae mec2-1 strain, at 50.0 µM, hits give high values. The procedure, abridged:
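Vehicle-treated cultures served as reference for growth inhibition of compound-exposed mec2-1 yeast.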

Assay [3] can be described thus: NCI Yeast Anticancer Drug Screen. Data for the sgs1 mgt1 strain (AID 161).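 Further: 0% = growth of cultures given vehicle only.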 The conditions noted are these: S. cerevisiae sgs1 mgt1 strain, at 50.0 µM, hits give high values. The gist of the method:
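Mutant yeast exposed to compound; growth scored against vehicle-only wells.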

The nature of assay [4]: NCI Yeast Anticancer Drug Screen. Data for the cln2 rad14 strain (AID 165).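 Further: 0% = growth equal to vehicle treated cultures.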 The conditions noted are these: S. cerevisiae cln2 rad14 strain, at 50.0 µM, hits give high values. The procedure, abridged:
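Each compound was tested on cln2 rad14 yeast. Inhibition of growth was calculated against vehicle-exposed controls.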

A short description of assay [5]: NCI Yeast Anticancer Drug Screen. Data for the bub3 strain (AID 167). To be noted: S. cerevisiae bub3 mutant strain, at 50.0 µM, hits give high values. The gist of the method: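 Inhibition values come from growth of compound-treated mutant yeast normalised to vehicle-treated controls.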
The nature of assay [6]: NCI Yeast Anticancer Drug Screen. Data for the mlh1 rad18 strain (AID 175). The conditions noted are these: S. cerevisiae mlh1 rad18 strain growth inhibition; at 50.0 µM; hits give high values. The gist of the method: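 Vehicle-treated cultures served as the reference for growth inhibition in a yeast strain carrying DNA damage repair alterations exposed to each compound.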

Compounds without any hit were thinned out: in the full panel of roughly 79,000, 15% have a hit. A number with no mark means an inactive call. The source made the active and inactive calls. No stated cut-off is given here; in the data, active means growth inhibition above about 70%; inactive means the rest.

As for `c1ccc(COC(c2ccccc2)(c2ccccc2)c2ccccc2)cc1`, the growth inhibition is -0.45% in assay [1]; -2.2% in assay [2]; 10.4% in assay [3]; -8.55% in assay [4]; -0.85% in assay [5]; 27.9% in assay [6].

In the case of `O=c1oc2ccccc2c(O)c1C(c1cccc(C(c2c(O)c3ccccc3oc2=O)c2c(O)c3ccccc3oc2=O)c1)c1c(O)c2ccccc2oc1=O`, the growth inhibition is 26.6% in assay [1]; 37.5% in assay [2]; -2.7% in assay [3]; -17.6% in assay [4]; -5.3% in assay [5]; 67.8% in assay [6].

For the compound `Nc1ccc([N+](=O)[O-])c(C(=O)O)c1`, the growth inhibition in assay [1] was -10.2%; in assay [2] it was -26.9%; in assay [3] it was -15%; in assay [4], 15.9%; in assay [5], -15.1%; in assay [6], -6.9%.

In the case of `C(=C(c1ccccc1)c1ccccc1)N1CCOCC1`, the growth inhibition in assay [1] was -2.3%; in assay [2] it was -5.5%; in assay [3] it was 4.7%; in assay [4], -52%; in assay [5], -20.1%; in assay [6] it was 1.2%.

As for `S=C(NCc1cccc2ccccc12)Nc1ccccc1`, the growth inhibition in assay [1] is -9.3%; in assay [2], 7.8%; in assay [3], 39%; in assay [4] it was -27.5%; in assay [5], 8.8%; in assay [6] it was 20.9%.

On to `COc1ccc(NC(=O)COc2ccc(Cl)cc2Cl)cc1`, for which the growth inhibition is 22.9% in assay [1]; 26.8% in assay [2]; 31.4% in assay [3]; 36% in assay [4]; 33% in assay [5]; 19.6% in assay [6].

As for `CC(=O)OC/C=C(\C)CC(/C=C(C)/C=C/C1=C(C)CCCC1(C)C)S(=O)(=O)c1ccccc1` (configuration not stated), the growth inhibition was 35.5% in assay [1]; 9.4% in assay [2]; -6.15% in assay [3]; 2.05% in assay [4]; 0.2% in assay [5]; -5.15% in assay [6].

On to `S=c1nc[nH]c2c1ncn2Cc1ccccc1`, for which the growth inhibition in assay [1] was 5.55%; in assay [2], 4.25%; in assay [3], -14.3%; in assay [4], 1.3%; in assay [5], 4.9%; in assay [6] it was 2.35%.

Take `CCN(CC)c1cccc(C(=O)OCCNCC(C)C)c1`: the growth inhibition was -9.7% in assay [1]; 0.85% in assay [2]; 5.05% in assay [3]; -39.7% in assay [4]; 49.1% in assay [5]; 10.8% in assay [6].

In the case of `O=C(O)c1cnc2cccc([N+](=O)[O-])c2c1`, the growth inhibition is 2.5% in assay [1]; 10.7% in assay [2]; 0.2% in assay [3]; -50.5% in assay [4]; -22.2% in assay [5]; 11.4% in assay [6].

As for `Cc1ncc(CO)c(Nc2ccccc2Cl)n1`, the growth inhibition in assay [1] is 2.5%; in assay [2] it was -2.4%; in assay [3], -6.25%; in assay [4], -16.4%; in assay [5] it was -11.7%; in assay [6], 14.4%.

Consider `CCOC(=O)c1cnc2cc3c(cc2c1Nc1cccc(C)c1C)OCO3`, for which the growth inhibition in assay [1] was -9.9%; in assay [2], -7.35%; in assay [3] it was -16.4%; in assay [4] it was -13%; in assay [5] it was 3.5%; in assay [6] it was -6.6%.

Regarding `NC(=O)c1ncn2c(=O)n(CCl)nnc12`, the growth inhibition in assay [1] was 57.4%; in assay [2], 81.6% (active); in assay [3], 29.6%; in assay [4], 45.5%; in assay [5], 57.5%; in assay [6], 83.5% (active).

Consider `Cc1ccc(O)c(Cc2cc(C)cc(Cc3cc(C)ccc3O)c2O)c1`, for which the growth inhibition in assay [1] is 30.2%; in assay [2], -7.85%; in assay [3] it was 15.2%; in assay [4], 36.9%; in assay [5], -2.85%; in assay [6] it was 42.4%.

With `COc1ccc(N=Cc2ccc(N(CCC#N)S(=O)(=O)c3ccccc3)cc2C)cc1`, the growth inhibition is -9.4% in assay [1]; -10.8% in assay [2]; 5.5% in assay [3]; 13.4% in assay [4]; -16.8% in assay [5]; -10% in assay [6].

For `Cc1[nH]c2ccccc2c1C1=CC(=O)c2ccccc2C1=O`, the growth inhibition in assay [1] was 8.55%; in assay [2] it was 18%; in assay [3], 21.6%; in assay [4], 2.6%; in assay [5], -1%; in assay [6], 13.8%.

In the case of `CCNC(=O)C1Cc2ccccc2N(CC)C1` (configuration not stated), the growth inhibition is -13.4% in assay [1]; -6.65% in assay [2]; -0.75% in assay [3]; -12.2% in assay [4]; -1.9% in assay [5]; 2.75% in assay [6].

In the case of `NC(=O)CC(NC(=O)C(F)(F)F)C(=O)O` (configuration not stated), the growth inhibition was -15.3% in assay [1]; -22.9% in assay [2]; -13.4% in assay [3]; -6.85% in assay [4]; -14.2% in assay [5]; -24.2% in assay [6].

With `O=[N+]([O-])c1cccc(-c2oc(C=Nc3ccccc3)c([N+](=O)[O-])c2-c2cccc([N+](=O)[O-])c2)c1`, the growth inhibition in assay [1] was -5%; in assay [2], -0.8%; in assay [3], 9.45%; in assay [4] it was 14.4%; in assay [5], 17.6%; in assay [6], 19.6%.

On to `OC(c1ccccc1)(c1ccccc1)C1CC1`, for which the growth inhibition in assay [1] was 6.2%; in assay [2], -6.9%; in assay [3] it was 1.6%; in assay [4], 7%; in assay [5], -19.2%; in assay [6], 10.9%.

For the compound `COC(=O)N/N=C(/c1nc2ccc([N+](=O)[O-])cc2[nH]c1=O)C(O)c1ccc(OC)c(OC)c1` (configuration not stated), the growth inhibition in assay [1] is -3.3%; in assay [2], 0.35%; in assay [3] it was -3.05%; in assay [4] it was 17.7%; in assay [5] it was 26.5%; in assay [6], 6.2%.

Consider `COC(=O)c1nc(=S)[nH]c(C(=O)OC)c1C(=O)c1cccc2ccccc12`, for which the growth inhibition was 8.6% in assay [1]; 34.4% in assay [2]; 4.35% in assay [3]; -24.3% in assay [4]; -5.5% in assay [5]; 13.1% in assay [6].

Regarding `Nc1n[n+](-c2ccc(Cl)cc2)no1`, the growth inhibition in assay [1] was 67%; in assay [2] it was 87.8% (active); in assay [3], 87.4% (active); in assay [4], 81.7% (active); in assay [5], 82.8% (active); in assay [6], 91.7% (active).

In the case of `CO/C=C/CCCNCc1ccccc1`, the growth inhibition was -4.5% in assay [1]; -27.4% in assay [2]; 20.6% in assay [3]; 9.7% in assay [4]; 6.3% in assay [5]; 1.2% in assay [6].

Consider `CC(C)C(CNC(=O)c1ccc([N+](=O)[O-])cc1)(C(C)C)C(C)C`, for which the growth inhibition in assay [1] was -2.6%; in assay [2], -36.2%; in assay [3] it was -3.85%; in assay [4] it was -3.7%; in assay [5], 17.8%; in assay [6] it was -1.65%.

`CCC(=S)Nc1ccc(Cl)cc1`: the growth inhibition was -1.9% in assay [1]; -44.6% in assay [2]; -34.5% in assay [3]; -21.2% in assay [4]; -36.9% in assay [5]; -35.4% in assay [6].

On to `CC12CCCC3(CC(=O)C(C)(C)C3C(=O)C1)C2` (configuration not stated), for which the growth inhibition in assay [1] was -13.9%; in assay [2], -16.1%; in assay [3], -18.4%; in assay [4], 10.2%; in assay [5] it was 9.6%; in assay [6] it was 6.2%.

`O=C(CC(O)(C(F)(F)F)C(F)(F)F)c1cccs1`: the growth inhibition in assay [1] is 3.65%; in assay [2] it was 15.4%; in assay [3], 3.75%; in assay [4] it was -34.9%; in assay [5] it was -5.15%; in assay [6] it was 7.5%.

With `NC(=O)SCC(=O)Nc1ccccc1O`, the growth inhibition in assay [1] is 14.6%; in assay [2] it was -27.4%; in assay [3] it was 2.25%; in assay [4], 0.05%; in assay [5], 0.85%; in assay [6] it was -9.5%.

Consider `CCOC(=O)CCCCCC(=O)OCC`, for which the growth inhibition was 4% in assay [1]; 0.25% in assay [2]; -2.7% in assay [3]; 4.1% in assay [4]; 12.8% in assay [5]; 1.8% in assay [6].

Turning to `CCOC(=O)CCC(Cl)(Cl)Cl`, the growth inhibition in assay [1] was 14%; in assay [2], -9.95%; in assay [3], -1.45%; in assay [4] it was -39%; in assay [5], -7.85%; in assay [6] it was 9.2%.

Take `CC(=O)Nc1ccc(NS(=O)(=O)c2ccc3nc(C)n(NS(=O)(=O)c4ccc(NC(C)=O)cc4)c(=O)c3c2)cc1`: the growth inhibition was 29.1% in assay [1]; 38% in assay [2]; 29.1% in assay [3]; 15.4% in assay [4]; 39.2% in assay [5]; 15.3% in assay [6].

For the compound `CCN(CC)CCC(CN(C)C)C(C)O` (configuration not stated), the growth inhibition in assay [1] is -4.05%; in assay [2], 4.05%; in assay [3] it was 13.1%; in assay [4], -17.4%; in assay [5] it was -1.4%; in assay [6] it was 8.75%.

As for `O=C1C(=O)N(C2CCCCC2)C(=S)N1C1CCCCC1`, the growth inhibition in assay [1] was -31.9%; in assay [2], -30.1%; in assay [3] it was -62.1%; in assay [4], -2.5%; in assay [5] it was -5.2%; in assay [6] it was 12.3%.

Turning to `CNC(=O)c1ccccc1C(O)c1ccc(C)cc1` (configuration not stated), the growth inhibition in assay [1] was 7.65%; in assay [2], -6.3%; in assay [3], 17.6%; in assay [4] it was 23.4%; in assay [5], 37.6%; in assay [6] it was 20.6%.

On to `Cc1cc2nnn(C3CCCCO3)c2cc1C` (configuration not stated), for which the growth inhibition in assay [1] was 3.25%; in assay [2], -12.9%; in assay [3], -17.9%; in assay [4], -15.8%; in assay [5], 12.8%; in assay [6], -31.7%.

As for `CCCCCCCC(=O)N1CCCC(C)C1` (configuration not stated), the growth inhibition in assay [1] was -7.8%; in assay [2], -25.8%; in assay [3], 9.3%; in assay [4], -5.75%; in assay [5], -35.3%; in assay [6], -3.9%.
